{"source": "PubChem BioAssay AID2284063", "about": "(EPA ToxCast)", "note": "Inconclusive results are not listed. Calls of active or inactive are those of the source. Rule for the calls: active = hit-call score of the fitted dose curve at least 0.9, where 1 is the maximum; inactive = score below 0.9.", "data": [{"target": "human BTK TK Kinase, BTK (gene 695) (UniProt Q06187)", "sequence (Q06187 whole entry, looked up)": "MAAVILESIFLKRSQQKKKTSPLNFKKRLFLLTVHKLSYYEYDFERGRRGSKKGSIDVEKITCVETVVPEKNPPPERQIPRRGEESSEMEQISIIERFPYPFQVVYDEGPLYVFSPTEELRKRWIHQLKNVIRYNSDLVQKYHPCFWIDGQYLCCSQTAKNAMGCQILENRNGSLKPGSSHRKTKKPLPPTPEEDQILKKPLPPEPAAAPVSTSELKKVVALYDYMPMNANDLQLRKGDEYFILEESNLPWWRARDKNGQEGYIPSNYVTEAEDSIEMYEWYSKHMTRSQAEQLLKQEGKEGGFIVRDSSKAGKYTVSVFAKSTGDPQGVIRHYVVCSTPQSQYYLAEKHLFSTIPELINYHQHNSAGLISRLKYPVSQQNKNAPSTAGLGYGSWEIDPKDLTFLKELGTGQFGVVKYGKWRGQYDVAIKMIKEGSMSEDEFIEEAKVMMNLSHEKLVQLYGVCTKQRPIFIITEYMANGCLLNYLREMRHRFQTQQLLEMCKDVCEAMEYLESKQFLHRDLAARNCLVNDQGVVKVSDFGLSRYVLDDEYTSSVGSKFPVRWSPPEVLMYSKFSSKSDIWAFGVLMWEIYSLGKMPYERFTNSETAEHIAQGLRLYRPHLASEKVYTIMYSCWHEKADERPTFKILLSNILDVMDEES", "assay": "ERF_TW_ENZ_hBTK: Eurofins (ERF) Enzymatic Radiometric [10 uM ATP] LeadHunter Assay for human BTK TK Kinase", "procedure": "ERF_TW_ENZ_hBTK is a biochemical, single-readout assay that uses extracted gene-proteins in a cell-free assay. Measurements were taken 0.5 hour after chemical dosing in a 96-well plate. See BTK Human TK Kinase Enzymatic Radiometric Assay [10 uM ATP], Panlabs.ERF_TW_ENZ_hBTK is an assay component calculated from the ERF_TW_ENZ_hBTK assay. It is designed to measure enzyme activity using a type of enzyme reporter as detected by scintillation counting with radiometry technology.Data from the assay component ERF_TW_ENZ_hBTK was analyzed at the assay endpoint, ERF_TW_ENZ_hBTK, in the positive analysis fitting direction relative to DMSO as the negative control and baseline of activity. Using a type of enzyme reporter, loss-of-signal activity can be used to understand changes in enzymatic activity as they relate to gene BTK. To generalize the intended target to other relatable targets, this assay endpoint is annotated to the kinase intended target family, where the subfamily is tyrosine kinase (tk).\nHuman recombinant protein kinase BTK expressed in insect Sf21 cells is used. Test compound and/or vehicle is preincubated with 200 ng/ml enzymedouble dagger in modified HEPES buffer pH 7.4 for 15 minutes at 37C. […] An aliquot is removed and counted to determine the amount of [32P]Poly(Glu:Tyr) formed. […]", "values": [{"smiles": "O=C(/C=C/c1ccc(O)cc1)CC(=O)/C=C/c1ccc(O)cc1", "AC50": "6.13 µM (active)"}]}]}
